Hits are enriched below; roughly 2.5% of the tested compounds scored in any of these assays.
Env fusion inh: blocks HIV Env-driven cell-cell fusion. HeLa-JRFL Env/CEM21 cell fusion, luciferase. inhibition, % at 12.3 µM. actives 1.1% (n = 360,000);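 active = mean replicate inhibition score of at least 50 and every replicate individually at or above 50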;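 note: 0% = plate neutral controls and 100% = maraviroc near 300 nM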
PAX8 inh HTS: inhibitors of PAX8 transcriptional activity in RMG-I cells; inhibition, % at 12.6 µM; RMG-I TPO-luciferase reporter, SteadyGlo, 24 h; AID 652154; actives 1.2% (n = 360,000);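 active = mean replicate inhibition at least 60% with every replicate also reaching 60%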;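 note: luciferase light reporting Pax8 driven TPO promoter activity; plate controls were median of neutral control wells for no effect and mitoxantrone controls for full effect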
GAA850 FXN act: increases GAA850 frataxin promoter reporter activity; activation, % at 6 µM; HEK293 lucGAA850 FXN promoter luciferase reporter, 24 h; percent of 10 µM SAHA response; AID 540364; actives 0.56% (n = 360,000);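 active = activation above the average of all compounds screened plus 3 SD, cutoff fixed separately per campaign, cut at about 7.5% in these data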;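 note: 0% = DMSO wells and 100% = 10 µM SAHA wells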
EWS-Fli inh: EWS/Fli transcriptional activity inhibition; A673 NR0B1-luciferase reporter, viability-normalised; inhibition, % at 12.6 µM; actives 0.67% (n = 350,000);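 active = mean inhibition of at least 50% after viability correction, with every replicate also passing that limit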;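 note: firefly luciferase signal divided by Alamar Blue viability fluorescence both relative to DMSO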
F508del corr: correctors of CFTR F508del function in bronchial epithelial cells. actives 0.36% (n = 350,000). CFBE cells, YFP halide quenching; stimulated with forskolin plus potentiator P3; % fluorescence drop versus neutral controls. AID 720511. activity (quench increase), % at 7.58 µM;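 active = mean added fluorescence quench of at least 8% versus neutral control, with both replicates also reaching 8%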;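 note: cells transiently co-express mutant CFTR-F508del with the halide-sensitive YFP; corrector assay measuring rescue of mutant channel to the surface after 24 h compound exposure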
The depositor's hits bear a star; ? = inconclusive; . = no result shown; [ ] = dose if it differs, or a comment.

SMILES	Env fusion inh	PAX8 inh HTS	GAA850 FXN act	EWS-Fli inh	F508del corr
COCc1nc2oc3ccc(F)cc3c(=O)c2cc1C(=O)OC	-28	-31	7	-60	-4
CCc1n[n+](CC(=O)c2ccccc2)c(N)s1	16	30	-4	59*	-4
CC(C)CC#Cc1ccc2c(c1)O[C@@H](CN(C)Cc1cccc(F)c1)[C@H](C)CN([C@@H](C)CO)S2(=O)=O	-16[16.7 µM]	.	.	21	0
O=C(NCCC1=CCCCC1)C(c1ccccc1)c1ccccc1	.	.	2	.	.
COc1ccc2c(c1)[C@@H](NC(=O)C(F)(F)F)[C@@H]1CCCC[C@]21c1ccccc1	-41	15	.	-11	0
CCCC(O)(CCC)C(=O)NN(C(=O)CCl)c1ccccc1	85*	-7	-1	-2	1
COc1ccc(OCC(=O)NNC(=O)CCc2ccccc2)cc1	2	-10	1	-3	9.8*
CN(C)C(=O)[C@@]1(Cc2ccccc2)COC(c2ccc(OCCCO)cc2)=N1	-10[16.7 µM]	7	.	-5	1
Cc1cccc(N2CCN(C(=O)c3cccc(N4CCCC4=O)c3)C(C)C2)c1 (stereo not drawn)	13	27	-4	60*	7
CO[C@@H]1CN(C)C(=O)c2ccc(NC(=O)C3CCOCC3)cc2OC[C@H](C)N(C(=O)c2ccccc2)C[C@@H]1C	-16[16.7 µM]	-14	.	-9	-2
CC(=O)c1ccc(NC(=O)c2cc(CC(C)C)nc3ccccc23)cc1	58*	5	2	-48	-3
CC(C)c1cccc(-c2csc(C(O)c3ccco3)n2)c1 (stereo not drawn)	-24	-75	5	-50	8.9*
C[C@H]1CN([C@@H](C)CO)C(=O)Cc2cc(NC(=O)NC3CCCCC3)ccc2O[C@@H]1CN(C)Cc1ccc(Cl)c(Cl)c1	9[16.7 µM]	-24	.	-3	0
C[C@@H]1CN([C@@H](C)CO)C(=O)c2cc(NC(=O)CCCCCC(=O)Nc3ccccc3N)ccc2O[C@@H]1CN(C)S(C)(=O)=O	.	-6	.	11	0
COc1ccc(CN2C[C@H](C)[C@@H](OC)CN(C)C(=O)c3cc(NC(C)=O)ccc3OC[C@@H]2C)cc1	.	.	.	13	-2
O=C(Cc1nnc(NC(=O)c2ccccc2)s1)N/N=C/c1ccco1	.	132*	0	-35	-1
CCCNC(=O)N1CC2(C1)[C@H](c1ccccc1)[C@@H](CO)N2C(=O)C1CCCC1	.	.	.	9	2
COc1ccc(NC(=O)C2CCN(c3nc(C)nc4c3CCC4)CC2)cc1	54*	19	0	.	.
CCC(=O)N1C[C@@H](C)[C@H](OC)CN(C)C(=O)c2cc(NC(=O)CC(F)(F)F)ccc2OC[C@@H]1C	.	8	.	.	-2
C[C@@H]1CN([C@@H](C)CO)C(=O)c2cc(NC(=O)Nc3ccccc3)ccc2O[C@@H](C)CCCCO[C@H]1CN(C)Cc1ccc(C(F)(F)F)cc1	10[16.7 µM]	72*	.	12	1
Cn1nnnc1Sc1ncnc2scc(-c3ccc(Br)cc3)c12	-6	100*	-2	43	-4
Cc1cccc(Cc2c(C)nc3c(C(=O)N4CCN(Cc5ccc6c(c5)OCO6)CC4)cnn3c2C)c1	36	.	-2	.	.
Cn1c(=O)c2cc(NC(=O)NCc3ccc(F)cc3)ccc2n1C/C=C/c1ccccc1	-44	25	-3	56*	1
COc1cccc(S(=O)(=O)N(C)C[C@H]2Oc3cc(C4=CCCCC4)ccc3S(=O)(=O)N([C@H](C)CO)C[C@H]2C)c1	69*[16.7 µM]	54	.	15	-3
COc1ccc(S(=O)(=O)N(C)C[C@H]2Oc3ccc(NC(=O)Nc4ccc(C(F)(F)F)cc4)cc3CC(=O)N([C@@H](C)CO)C[C@@H]2C)cc1	3[16.7 µM]	-26	.	-16	-2
SMILES	Env fusion inh	PAX8 inh HTS	GAA850 FXN act	EWS-Fli inh	F508del corr
C[C@H](CO)N1C[C@H](C)[C@@H](CN(C)C(=O)CCN(C)C)OCc2ccccc2-c2c(n(C)c3ccccc23)C1=O	50[16.7 µM]	65*	.	-4	7
COc1ccc(/C=N/Nc2nc(Nc3ccccc3)nc(N3CCCC3)n2)cc1[N+](=O)[O-]	?	22	0	48	3
CO[C@H]1CC[C@@H]2CCOc3ccc(C#N)cc3C(=O)N(C)C[C@H](OC)[C@@H](C)C(=O)N(C)C[C@@H]1O2	-3[16.7 µM]	-5	.	-4	.
COc1ccc(O)c(C(c2c(C)[nH][nH]c2=O)c2c(C)[nH][nH]c2=O)c1	3	97*	-1	10	0
Cc1ccc(NC(=O)CSc2nc(-c3ccco3)cc(C(F)(F)F)n2)cc1C	56*	.	-6	.	.
Fc1ccc(-c2ccc3c(n2)CCCN3Cc2ccccn2)cc1	-50	-146	.	-90	0
CC(C)NC(=O)Nc1cccc2c1O[C@@H](CN(C)S(=O)(=O)c1cccs1)[C@@H](C)CN([C@H](C)CO)C2=O	-131[16.7 µM]	.	.	0	2
CC[n+]1c(/C=C/c2c[nH]c3ccccc23)ccc2cc(C)ccc21	-6	76*	.	31	5
Cc1onc(C(=O)N2CCN(C(c3ccccc3)c3ccccc3)CC2)c1[N+](=O)[O-]	-2	97*	-2	27	-2
Cc1ccc(C(=O)Nc2ccc3c(c2)OCCO3)cc1	-141	50	-2	69*	0
CCc1ccc([C@H]2[C@@H]3C(=O)C[C@@H]4C(=O)N(C5CCCCC5)C(=O)[C@@H]4[C@@H]3CN2S(=O)(=O)c2ccc(C)cc2)cc1	155*	8	.	-3	-2
C[C@@H]1CN([C@@H](C)CO)C(=O)c2cc(C#CCN(C)C)cnc2O[C@H]1CN(C)C(=O)c1ccc(F)cc1	-5[16.7 µM]	.	.	-12	1
O=C(C[C@H]1CC[C@H](NC(=O)c2ccccc2)[C@@H](CO)O1)NCc1ccncn1	-19[16.7 µM]	5	.	-5	0
OC(CNc1nc(C(F)(F)F)nc2ccccc12)c1ccccc1 (stereo not drawn)	58*	-12	1	3	0
CSc1nnc(NC(=O)c2nc(S(=O)(=O)Cc3ccccc3)ncc2Cl)s1	?	17	-3	.	-1
CCCCCCCCCCCCCCCC[n+]1cccc2ccccc21	74*	109*	-7	89*	.
O=C(C[n+]1cccc(CNC(=O)c2ccc(OC(F)F)cc2)c1)Nc1ccccc1Cl	-50	10	-1	.	.

Compound activity (PubChem)
